Compound activity from PubChem BioAssay.
LmPK inh = inhibitors of Leishmania mexicana pyruvate kinase | Q27686 | purified LmPK, Kinase-Glo ATP luminescence, 1 h | Potency, µM (top dose mostly 57.5 µM), usual class: inhibitors | 0.37% of 290,000 active | AID 1721
Target sequence (Q27686 whole entry, looked up): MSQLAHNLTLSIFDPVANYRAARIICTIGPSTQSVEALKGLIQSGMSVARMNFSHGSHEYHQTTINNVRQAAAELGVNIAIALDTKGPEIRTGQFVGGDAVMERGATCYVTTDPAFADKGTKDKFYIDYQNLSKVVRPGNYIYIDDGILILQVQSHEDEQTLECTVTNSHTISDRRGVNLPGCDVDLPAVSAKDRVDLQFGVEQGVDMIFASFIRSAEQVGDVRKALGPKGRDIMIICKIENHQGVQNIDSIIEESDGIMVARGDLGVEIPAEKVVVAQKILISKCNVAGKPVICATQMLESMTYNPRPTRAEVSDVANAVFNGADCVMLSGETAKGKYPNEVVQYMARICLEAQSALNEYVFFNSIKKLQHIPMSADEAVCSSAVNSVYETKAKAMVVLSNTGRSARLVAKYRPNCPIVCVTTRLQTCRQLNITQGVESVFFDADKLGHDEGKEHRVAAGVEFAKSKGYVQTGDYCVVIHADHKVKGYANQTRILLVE
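Pyruvate kinase activity monitored as ATP production (luciferase luminescence). Conditions: 0.1 nM enzyme, 0.5 mM PEP, 0.1 mM ADP, 1 h, RT; normalized against uninhibited and no-enzyme wells.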
Cycloheximide cs = counter-screen for Shiga toxin inhibitors: cycloheximide protein synthesis inhibition | 12% of 300,000 active | cell reporter, cycloheximide protein synthesis inhibition counterscreen | max response, %; in the data active = max response mostly above about 13%, no sharp cut-off; inactive = mostly below about 14%; also: read at 38.3 µM for the half of the compounds with a filed dose
Tb PYK inh = blocks Trypanosoma brucei pyruvate kinase | Q57TT1 | TbPYK enzyme, Kinase-Glo Plus ATP luminescence, 45 min | Potency, µM (series often up to 76.8 µM), hits mostly inhibitors | 0.12% of 410,000 active | AID 624173; also: nearly all actives have a fitted effect of over 50% in size
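In this concentration-response screen, enzyme-free wells defined baseline while DMSO plates tracked drift. Each reaction combined TbPYK, substrate, compound and 130 uM ADP for 45 min at room temperature. Kinase-Glo Plus luminescence gave the signal.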
Shiga inhibitor = inhibitors of Shiga toxin in Vero cells. Vero cells, Shiga toxin protein synthesis inhibition reporter. inhibition, % at 38.7 µM. 9.2% of 290,000 active. AID 2315; in the data active = inhibition mostly above about 28%, no sharp cut-off; inactive = mostly below about 43%
Sm TGR inh = blocks Schistosoma mansoni thioredoxin glutathione reductase | AID 485364 | Potency, µM (doses to about 114 µM), usual class: inhibitors | Q962Y6 | 3% of 360,000 active | purified TGR, DTNB reduction, TNB absorbance 405 nm; also: nearly all actives have a fitted effect of over 60% in size
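First, TGR (20 nM dispensed) and NADPH were mixed with compound. Second, a 15 min room-temperature incubation followed. Third, further NADPH and then DTNB were added to start the reaction. Finally, TNB absorbance was monitored kinetically.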
FBPA Giardia inh = blocks Giardia fructose-bisphosphate aldolase activity | Potency, µM (highest dose often 59.6 µM), actives largely listed as inhibitors | AID 2451 | purified Giardia FBPA | A8B2U2 | 0.71% of 290,000 active; also: nearly all actives have a fitted effect of over 55% in size
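40 nM FBPA preincubated 10 min at RT with compound (up to 57.5 uM final), then substrate plus GAPDH/TPI/NAD/arsenate coupling and diaphorase/resazurin added. Fluorescence read after 20 min at RT, 525/598 nm.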
A number is an active result; – = inactive; ? = inconclusive; · = no result shown; [ ] = another dose, or the depositor's remark. Shown is part of a subset that was picked to be rich in hits. Unless noted, calls follow the shape of the dose curve; as a rule, active = well fitted curve in the direction sought with a large enough effect; inconclusive = small, poorly fitted or top-dose-only effect, or another doubt; inactive = no such curve, though single readings can be large; an effect the other way counts as inactive or inconclusive.

SMILES	LmPK inh	Cycloheximide cs	Tb PYK inh	Shiga inhibitor	Sm TGR inh	FBPA Giardia inh
CN(C)/C=C/C(=O)c1ccc(Br)cc1	–	26	–	61	·	–
O=C(O)c1ccc(N/N=C/c2cccc3nccnc23)cc1	–	27	–	45	–	–
CCOc1ccc(S(=O)(=O)N2CCC(C(=O)NCc3ccncc3)CC2)cc1Cl	–	–	–	–	–	–
COC1=CC(=O)O[C@H](/C=C/c2ccc3c(c2)OCO3)C1	·	–	·	–	·	–
O=C(O)C1C2C=CC(O2)C1C(=O)Nc1ccc(S(=O)(=O)N2CCc3ccccc32)cc1 (stereo not drawn)	–	–	–	–	14µM	–
Cc1cc(/C=C(\C#N)C(=O)NCc2cccs2)c(C)n1-c1ccc([N+](=O)[O-])cc1	–	–	–	–	–	–
Cc1cccc(-c2ccc3ncnc(NCc4cccc(F)c4)c3c2)c1	·	·	·	·	–	·
CC(C)(C)NCC(O)COc1nsnc1N1CCOCC1 (stereo not drawn)	·	·	·	·	·	–
Cc1c(C(=O)N(C)C2CCCCC2)sc2nc3ccc(N)cc3n12	·	31	·	43	·	–
CC(=O)N1N=C(c2c(-c3ccccc3)c3cc(Br)ccc3[nH]c2=O)CC1c1ccco1 (stereo not drawn)	–	–	–	–	13µM	–
COc1ccc(C(=O)Nc2cccc(/C=C(\CCC(=O)O)c3nc4ccccc4s3)c2)cc1	–	17	–	59	–	–
Nc1nc(N)c2sc3nc4c(cc3c2n1)CCC4	–	25	–	–	–	–
Cc1cccc(NC(=O)[C@H](Cc2c[nH]c3ccccc23)NC(=O)[C@@H]2Cc3ccccc3CN2)c1	–	13.6	–	–	–	?
Cn1cccc1C(=O)N1CCC2(CC1)CN(C(=O)Nc1cccc(C#N)c1)C2	·	·	–	·	·	–
Cc1nn(-c2ccccc2)c(Cl)c1CN(C(=O)CCl)c1cccc2ccccc12	–	12	–	–	?	–
Cc1cc(N)n2ncc(-c3cccc(Br)c3)c2n1	–	41	–	110	–	–
Cc1ccc(-c2nn(CC(=O)Nc3cccc(C(F)(F)F)c3)c(=O)c3ccccc23)cc1	·	·	–	·	–	·
CC(C)(C)c1ccc(C(=O)NNC(=O)c2cccc(Br)c2)cc1	–	16	–	–	–	–
CCc1cccc(NC(=O)C(CC)n2nc(C)c3sc4ccccc4c3c2=O)c1 (stereo not drawn)	·	·	–	·	–	·
O=C(NCc1ccccc1Cl)c1ccc2c(c1)N(Cc1ccccc1)C(=O)c1ccccc1S2	·	·	–	·	–	·
Cc1cc(C)n(C2CC(=O)N(c3cccc(Cl)c3)C2=O)n1 (stereo not drawn)	–	–	–	–	25µM	–
COc1ccc2nc(SCc3cccc(C)c3)nc(C)c2c1	–	27	–	62	–	–
COc1ccc(NC(=O)Cn2c(=O)nc(-c3ccccc3)c3ccccc32)cc1OC	·	·	–	·	–	·
O=C(NC(=O)N1CCCCC1)c1ccccc1	–	14	–	–	–	–
CC(=Nc1ccc(C)c(C)c1)C1=C(O)CSC1=O	–	23.3	–	–	–[11.4 µM]	–
SMILES	LmPK inh	Cycloheximide cs	Tb PYK inh	Shiga inhibitor	Sm TGR inh	FBPA Giardia inh
CC(C)CC(=O)NCC(c1ccc2c(c1)OCO2)N1CCN(c2ccccc2F)CC1 (stereo not drawn)	·	·	–	·	–	·
O=C(CN1CCCCCC1)Nc1nc2ccccc2s1	·	·	–	·	·	·
COC(=O)/C=C/c1ccc(C(=O)NCC(=O)N[C@@H](CCC(=O)OC)C(=O)N[C@@H](CC(C)C)C(N)=O)cc1	·	–	·	–	·	–
CN(C)CCN(C(=O)CCS(=O)(=O)c1ccccc1)c1nc2c(F)cccc2s1	–	–	–	–	?	–
COc1ccc2sc(N(CCN(C)C)C(=O)c3ccc4ccccc4c3)nc2c1	–	21	–	–	–	–
COc1ccccc1C1=NOC(CN2C(=O)c3ccccc3S2(=O)=O)C1 (stereo not drawn)	–	53	–	146	–	–
CCOc1nc(-c2ccc(OC)cc2)ccc1-c1noc(-c2ccncc2)n1	–	–	–	–	–	–
COC(=O)Cc1cc(=O)[nH]c(Nc2nc3ccccc3o2)n1	–	17	–	31	–	–
CCc1ccc(OCC(=O)O/N=C(\N)c2ccccn2)cc1	–	54.3	–	84.8	–	–
CCOC(=O)c1c(NC(=O)CSc2nnc(-c3ccccc3)n2CC)sc(C(C)=O)c1C	–	–	?	–	–	–
Cc1c(/C(O)=C2\C(=O)C(=O)N(CCN(C)C)C2c2cccs2)cnn1-c1ccccc1 (stereo not drawn)	–	19	–	–	–	–
CN(CC1CCCN(CCc2ccccc2F)C1)C(=O)c1ccoc1 (stereo not drawn)	–	–	–	–	–	–
N#Cc1c(-c2ccco2)cc(C2CC2)nc1N	–	–	–	–	10µM	–
O=C(NCc1ccccn1)c1ccc(Br)s1	–	17	–	32	–	–
O=C(Cn1nnc2ccccc21)Nc1ccc([N+](=O)[O-])cc1	–	–	–	–	–	–
COCc1ccc(C(=O)NC2CCCc3c2cnn3-c2cc(C)cc(C)c2)s1 (stereo not drawn)	–	–	–	27	–	–
Cc1c(NC2(c3nnnn3-c3ccc(Br)cc3)CCCCC2)c(=O)n(-c2ccccc2)n1C	–	–	–	–	–	–
COc1cc(NC(=O)c2ccc3c(c2)OCO3)c2ncccc2c1	–	–	–	–	–	–
Cc1ccc2oc(Nc3nc(-c4ccccc4)cc(=O)[nH]3)nc2c1	–	–	–	–	–	–
COc1cccc(N=CC=C2OC(C)(C)C(C)(C)O2)c1	–	49	–	87	–	–
N=c1c2c(-c3ccccc3)c(-c3ccccc3)n(Cc3ccco3)c2ncn1CCCO	–	–	–	–	28µM	–
CCOC(=O)c1cnc(-c2ccccc2)nc1Oc1ccc(Cl)cc1	–	–	–	–	–	–
Cn1c(=O)c(C(=O)COC(=O)c2cc(C3CC3)nc3ccccc23)c(N)n(Cc2ccccc2)c1=O	–	–	–	–	–	–
Nc1nc(NC(=O)Cc2ccccc2)nn1-c1ccccc1	–	–	–	–	–	–
Cc1ccc(-c2ccc(CCC(=O)O)n2-c2ccc(O)cc2)cc1	–	–	–	–	25µM	–
Cc1cc(C)n(-c2nc(SCC(=O)O)c3c4c(sc3n2)COC(C)(C)C4)n1	–	–	–	–	–	–
COC(=O)C1CCN(C(c2ccccc2Cl)c2sc3nc(-c4ccco4)nn3c2O)CC1 (stereo not drawn)	·	·	–	·	–	·
COC(=O)c1ccccc1NC(=O)NC1CCC(C)CC1 (stereo not drawn)	–	16.3	–	33.7	–	–
COc1ccccc1N1CCN(C(=O)Cn2c(=O)nc(-c3ccccc3)c3ccccc32)CC1	·	·	–	·	–	·
COc1ccc(-c2ccc3cc(C(=O)O)ccc3c2)cc1C12CC3CC(CC(C3)C1)C2	·	·	–	·	·	·
